Reference: the supplement of paper PMC10338343
± gives the standard deviation.

Key:
[1] = system: MILI (PIWIL2) piRISC loaded with piRNA #1 (26 nt); assay: pre-steady-state target cleavage rate (min^-1); guide: piRNA #1 5'p-UGAGGUAGUAGGUUGUAUAGUAUCCA; higher = faster piRNA-guided slicing of the target; conditions: auxiliary factor: 500 nM mouse GTSF1;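 further: 1 nM active piRISC with 0.1 nM target library at 33 °C single turnover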
Procedure, shortened: (§1)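 Cleave-'n-Seq measured uncleaved targets by sequencing after a transcribed, DNA-blocked target RNA library […] was mixed with 1 nM active affinity-purified piRISC holding one synthetic guide, with or without 500 nM GTSF1 partner protein, at 33 °C in HEPES–potassium acetate buffer for 0–8 or 0–960 min. Counts were normalised to depth and to weakly complementary targets, three trials were pooled, and k3 was capped at 0.0001 min^-1. A burst-and-steady-state fit gave the pre-steady-state cleavage rate.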

[2] = system: EfPiwi piRISC loaded with piRNA #1 (26 nt); assay: pre-steady-state target cleavage rate (min^-1); auxiliary factor: 500 nM Ephydatia muelleri Gtsf1; guide: piRNA #1 5'p-UGAGGUAGUAGGUUGUAUAGUAUCCA; MIWI and MILI are mouse PIWI proteins and EfPiwi is from a freshwater sponge; tags in brackets are library labels; higher = faster piRNA-guided slicing of the target
Procedure, shortened: as §1

Row | Sequence | pre-steady-state target cleavage rate [1] | pre-steady-state target cleavage rate [2]
1 | GGAGUGGAUACUAGACAACCUACUACCUCA | 0.193 ± 0.011 | 0.226 ± 0.081
2 | GGAGACGAUACUAUUCAACCAACUACCUCA | 0.00612 ± 0.0026 | 0.00444 ± 0.002
3 | GGAGUGGAUACUAUAGCAACCUACUACCUCA | 0.188 ± 0.009 | 0.0919 ± 0.034
4 | GGAGACGAUACUAUACAACCUACAUCCUCA | 0.05 ± 0.011 | 0.00353 ± 0.0014
5 | GGAGACCAUACUAUACAACCUAUCUACCUCA | 0.0997 ± 0.014 | 0.00419 ± 0.0028
6 | GGAGACCUUACUAUGACAACCUACUACCUCA | 0.179 ± 0.018 | 0.00456 ± 0.0042
7 | GGAGACCUUACUUUACAUCCUACUACCUCA | 0.26 ± 0.022 | 0.00417 ± 0.0035
8 | GGAGUGGAUUCUAUACAAGCUACUACCUCA | 0.228 ± 0.013 | 0.00371 ± 0.0019
9 | GGAGACGAUACAAUACAACCAACUACCUCA | 0.0105 ± 0.0027 | 0.0037 ± 0.0029
10 | GGAGUGGAUACUAUACAACCUACUAGCUCA | 0.0481 ± 0.0088 | 0.00429 ± 0.0016
11 | GGAGAGGAUACUUUACAACCUACUAGCUCA | 0.0731 ± 0.013 | 0.00183 ± 0.0016
12 | GGAGACCAUACUAUACUACCUACUACGUCA | 0.104 ± 0.017 | 0.0039 ± 0.0028
13 | GGAGAGGAUACUAUACUAGCUACUACCUCA | 0.113 ± 0.011 | 0.00387 ± 0.0029
14 | GGAGUCGAUACUAUACAACCUUCUACCUCA | 0.00775 ± 0.0022 | 0.00622 ± 0.0028
15 | GGAGACCUAUCCAUACAACCUACUACCUCA | 0.0836 ± 0.016 | 0.0212 ± 0.01
16 | GGAGUGGAUACUAUACAACCUACUACCAGA | 0.034 ± 0.0071 | 0.00419 ± 0.0019
17 | GGAGACCAUAGAUUACAACCUACUACCUCA | 0.0355 ± 0.0071 | 0.00655 ± 0.0034
18 | GGAGACGAUACUAUACAACCUCUACCUCA | 0.0213 ± 0.0044 | 0.00608 ± 0.0025
19 | GGAGACCAUACUAGACAACCUACUACCUCA | 0.151 ± 0.014 | 0.0249 ± 0.01
20 | GGAGACCAUACUAUACAACCUUCUACCACA | 0.00753 ± 0.0037 | 0.00301 ± 0.0027
21 | GGAGACCUUACUAUACAACCUAGUACCUCA | 0.0616 ± 0.011 | 0.00384 ± 0.0019
22 | GGAGUCGAUACUAAACAACCUACUACCUCA | 0.183 ± 0.015 | 0.00865 ± 0.0048
23 | GGAGACCUUACUAUACAACCUACUAGCCUCA | 0.181 ± 0.018 | 0.00471 ± 0.0044
24 | GGAGACCUUACUAUACAACCUACUACCUUA | 0.174 ± 0.019 | 0.0898 ± 0.034
25 | GGAGUGCUUACUAUACAACCUACUACCUCA | 0.162 ± 0.0091 | 0.0694 ± 0.025
26 | GGAGACGAUACUAUACAACCUACUACCUGA | 0.132 ± 0.02 | 0.0064 ± 0.002
27 | GGAGAGGAUACUUUACAACCUUCUACCUCA | 0.00789 ± 0.002 | 0.0032 ± 0.0028
28 | GGAGACCUUAGUAUACAACCUACUACCUGA | 0.0569 ± 0.0097 | 0.00359 ± 0.0036
29 | GGAGACGAUACUAUACAUCCUACAACCUCA | 0.287 ± 0.022 | 0.00566 ± 0.0028
30 | GGAGACGUUACUAUACUACCUACUACCUCA | 0.169 ± 0.011 | 0.00494 ± 0.0024
